Reference: PubChem BioAssay AID588855 (National Center for Advancing Translational Sciences (NCATS), 2011)
“And” between values parts separate entries of the source, which are not always exact repeats. Equal entries are not always repeated. In all, about 410,000 compounds went through this assay and about 5,000 (1.2%) were called active. Not shown: some 13% with an inconclusive outcome. The full list was thinned out, with actives kept by preference. Values without a mark were called inactive. Calls follow the shape of the dose curve; as a rule, active = well fitted inhibition curve with a large enough effect; inconclusive = small, poorly fitted or top-dose-only effect; inactive = no such curve, though single readings can be large or run the other way.
% is scaled to controls: 0 for no effect and ±100 for the full control effect; potency is read from the fitted curve at half-maximal effect.

Test: qHTS for Inhibitors of TGF-b; also: nearly all actives have a fitted effect of over 65% in size
Details: HepG2 CAGA-GFP TGF-b/SMAD3 reporter, GFP fluorescence, 18 h, TGF-beta stimulated, 500 pg/mL final; series mostly up to 46.1 µM; activity, negative = inhibition: at the top concentration
Summary of the method: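 Inhibition was scored as loss of TGF-beta-induced (500 pg/mL final, 18 hours, 37 degrees C) GFP in HEPG2 cells carrying a CAGA-GFP reporter, in DMEM with 1% FBS. Well GFP was summed per cell; Activity was normalised to unstimulated and stimulated DMSO wells, then concentration-response fitting.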
In the case of `COc1ccc(C(C(=O)NC2CCCCC2)N(C(=O)CCl)c2ccccc2Cl)cc1` (configuration not stated), the “activity, negative = inhibition” value was 5.59%.
For `N=C1C(c2nc3ccccc3s2)=C(O)CN1NC(=O)c1ccc([N+](=O)[O-])cc1`, the Potency was 7.08 µM (active).
In the case of `CCc1ccc(-n2nc(C)c3c(C)cc(=O)n(CC(=O)Nc4ccc(F)cc4C)c32)cc1`, the “activity, negative = inhibition” value was -2.8%.
In the case of `O=C(NCCN1CCOCC1)c1ccc2c(c1)N(Cc1cccc(Cl)c1)C(=O)c1ccccc1S2(=O)=O`, the “activity, negative = inhibition” value was -13.7%.
For `CCCOc1cccc(C(=O)Nc2cccc(NC(=O)c3ccc(C(C)(C)C)cc3)c2)c1`, the “activity, negative = inhibition” value was -8.91%.
In the case of `NC(=O)C1CCN(C(=O)COc2cccc3cccnc23)CC1`, the “activity, negative = inhibition” value was -2.64%.
For `Cc1ccc(Nc2c(-c3ccc(N(C)C)cc3)nc3nc[nH]n23)cc1`, the “activity, negative = inhibition” value was 9.98%.
For `O=C(CSc1c2c(nc3ccc(Cl)cc13)CCCC2)NCc1ccco1`, the “activity, negative = inhibition” value was -0.373%.
In the case of `CCOCCn1ccc2c(OCC(=O)NCc3ccc(C)cc3)cccc2c1=O`, the “activity, negative = inhibition” value was -0.375%.
For `CN(c1ccccc1)S(=O)(=O)c1ccc(C(=O)N2CCN(c3ccccc3Cl)CC2)cc1`, the Potency was 15.8 µM (active).
In the case of `Cc1ccc(OCCOc2cccc(/C=N/NC(N)=O)c2)cc1`, the “activity, negative = inhibition” value was 0%.
In the case of `CCCn1c(=N)c(C(=O)NCc2ccccc2)cc2c(=O)n3cccc(C)c3nc21`, the “activity, negative = inhibition” value was 86.4%.
With `CCNC(=O)c1cc2n(n1)CCCN(Cc1ccc(C)cc1)C2=O` the “activity, negative = inhibition” value was -2.45%.
For `CC(=O)c1ccc(NC(=O)CSc2nnc(NC(=O)Nc3ccccc3)s2)cc1`, the “activity, negative = inhibition” value was -0.835%.
In the case of `COc1ccc(NS(=O)(=O)c2ccc(N3CCOCC3)c(NC(=O)c3ccccc3Br)c2)cc1`, the Potency was “inactive”.
For `COc1cccc(-c2cnc(C(O)c3ccccc3OC)[nH]2)c1` (configuration not stated), the “activity, negative = inhibition” value was 1.48%.
In the case of `CCOc1cc(/C=C(\C#N)C(=O)Nc2ccccc2C)ccc1OCc1cc(=O)n2nc(CC)sc2n1`, the “activity, negative = inhibition” value was -28.7%.
With `CCN(CC)/[N+]([O-])=N/OCOC(=O)Cc1c(C)n(C(=O)c2ccc(Cl)cc2)c2ccc(OC)cc12` the “activity, negative = inhibition” value was -15.9%.
In the case of `CN1C[C@@H](CO)O[C@@H](n2cnc3c(N4CCN(CCO)CC4)ncnc32)C1`, the “activity, negative = inhibition” value was 27.1%.
With `O=C(NC1CCN(Cc2ccccc2)CC1)c1ccc(Cn2c(=O)c3ccccc3n(Cc3cccc(F)c3)c2=O)cc1` the “activity, negative = inhibition” value was -6.31%.
With `COc1ccc(Cl)cc1NC(=O)C(C)Sc1nc2c(c(=O)[nH]1)CCCC2` (configuration not stated) the “activity, negative = inhibition” value was 2.67%.
For `O=C(COC(=O)c1ccccc1OCCOc1ccccc1)Nc1cccc(Br)c1`, the “activity, negative = inhibition” value was -6.6%.
With `COc1ccc(S(=O)(=O)NCCCCOc2ccc(Cl)cc2)cc1` the Potency was 12.6 µM (active).
In the case of `CC(=O)c1ccc(NS(=O)(=O)c2ccc(-c3cc(C)no3)s2)cc1`, the “activity, negative = inhibition” value was 0%.
With `CCNS(=O)(=O)c1ccc(NC(=O)c2cncc(Br)c2)cc1` the “activity, negative = inhibition” value was -4.93%.
For `Clc1ccc2c(c1)C1=C(C(c3ccncc3)O2)C(c2ccc(Br)cc2)n2ncnc2N1` (configuration not stated), the Potency was 3.98 µM (active).
In the case of `Cc1csc2nc(COC(=O)c3ccc(NC(=O)COc4ccccc4F)cc3)cc(=O)n12`, the “activity, negative = inhibition” value was -17.6%.
With `CC(C)CCNC(=O)CSc1nc2ccccc2nc1Cc1ccc(Cl)cc1` the “activity, negative = inhibition” value was 28.6%.
For `O=[N+]([O-])c1ccc(S(=O)(=O)N2CCN(c3nc(-c4ccccc4)nc4ccccc34)CC2)cc1`, the “activity, negative = inhibition” value was 3.85%.
With `Cc1ccc(CNC(=O)CSc2c3c(nc4cc(Cl)ccc24)CCCC3)cc1` the “activity, negative = inhibition” value was 6.3%.
In the case of `Cc1cccc(NC(=S)NCc2ccc3[nH]c4c(c3c2)CCCC4)c1`, the Potency was 25.1 µM (active).
For `CC(C)C[C@H]1CNC(=S)N1C[C@H]1CCCN1C[C@H](Cc1ccc(O)cc1)N1C[C@H](Cc2ccc(O)cc2)N(CC2CCCCC2)C1=S`, the Potency was 15.8 µM (active).
For `O=C(CNS(=O)(=O)c1cccc(C(F)(F)F)c1)Nc1ccccc1F`, the “activity, negative = inhibition” value was -15.6%.
For `COc1cccc(NC(=O)C(Sc2nnnn2C)c2ccccc2)c1` (configuration not stated), the “activity, negative = inhibition” value was -1.18%.
For `COc1cn(CC(=O)Nc2cccc(C)c2C)c(CN2CCCCC2)cc1=O`, the “activity, negative = inhibition” value was 26.1%.
For `COc1ccccc1NC(=O)CSc1oc(-c2ccco2)nc1S(=O)(=O)c1ccc(Br)cc1`, the “activity, negative = inhibition” value was -1.11%.
With `Clc1cccc[n+]1CCCC[n+]1ccccc1Cl` the Potency was “inactive”.
With `O=C(Nc1nnc(S(=O)(=O)N2CCOCC2)s1)c1cccc(Br)c1` the “activity, negative = inhibition” value was -20.5%.
In the case of `CC(=O)c1ccc(-c2cnc3c(NC=O)cc(-c4cccc(NS(C)(=O)=O)c4)cn23)cc1`, the Potency was 7.08 µM (active).
For `CCOC(=O)CNC(=O)/C(=C\c1ccc(F)cc1)NC(=O)c1ccccc1`, the “activity, negative = inhibition” value was 5.26%.
With `COc1ccc(/C=C/c2nnc(NC(=O)C(C)C)s2)cc1` the “activity, negative = inhibition” value was 3.59%.
For `COc1ccc(CCNc2ncnc3onc(-c4ccc(Cl)cc4)c23)c(OC)c1`, the “activity, negative = inhibition” value was -3.73%.
In the case of `CN1c2ccc(C=O)c3c(C=O)ccc(c23)N(C)C1(C)C`, the Potency was 20 µM (active).
With `Cc1ccc(NC(=O)CCNC(=O)c2ccc([N+](=O)[O-])cc2)cc1S(=O)(=O)N1CCOCC1` the “activity, negative = inhibition” value was 1.06%.
For `CCOc1ccc(CCN2C(=S)N([C@@H](CC(C)C)CN3CCC[C@@H]3CN3C(=S)NC[C@@H]3Cc3ccc(O)cc3)C[C@@H]2CC(C)C)cc1`, the Potency was 10 µM (active).
For `CCOc1ccccc1NC(=O)Cn1c2ncccc2c(=O)n1-c1ccc(C)c(C)c1`, the “activity, negative = inhibition” value was -0.756%.
In the case of `CCCCNc1ccc(-c2nc(-c3ccncc3)no2)cc1[N+](=O)[O-]`, the “activity, negative = inhibition” value was -16.9%.
With `CCn1c(=O)c(=O)n(CC)c2cc(S(=O)(=O)N3CCc4ccccc43)ccc21` the “activity, negative = inhibition” value was 8.33%.
For `O=C1c2ccccc2C(=O)N1c1ccc(S(=O)(=O)N2CCOCC2)c2ccccc12`, the “activity, negative = inhibition” value was 3.68%.
In the case of `Cc1ccc(Nc2ccccc2N)cc1`, the “activity, negative = inhibition” value was 27.6%.
For `O=C(CSc1nc2nccnc2c(=O)n1CCc1c[nH]c2ccccc12)Nc1ccccc1F`, the “activity, negative = inhibition” value was -19.6%.
For `O=[N+]([O-])c1ccccc1S(=O)(=O)Nc1cccc2cccnc12`, the Potency was 1.26 µM (active) and 6.31 µM (active).
For `CCc1ccc(NC(=O)CSc2nc3c([nH]c4ccccc43)c(=O)n2-c2cccc(OC)c2)cc1`, the “activity, negative = inhibition” value was -9.35%.
For `Fc1ccccc1Cc1ccc(Cl)nn1`, the “activity, negative = inhibition” value was -7.59%.
With `COc1cc(NC(=O)c2[nH]cnc2C(N)=O)cc(C(=O)Nc2cccc(C(F)(F)F)c2)c1` the Potency was 4.47 µM (active).
For `CCOC(=O)c1c(NC(=O)c2cc(CC)on2)sc(C(C)=O)c1C`, the “activity, negative = inhibition” value was 8.3%.
With `COc1ccc(NC(=O)Cn2c(=O)n(CCC(C)C)c(=O)c3cccnc32)cc1Cl` the “activity, negative = inhibition” value was -6.53%.
